Source: PubChem
Sampled rows, rich in hits. Any-hit rate of the full collection: about 1.8%.
LYPLA2 counter: LYPLA2 (human) inhibition in PME1 counter-screen; recombinant LYPLA2, FP-Rh probe fluorescence polarization; O95372; 320,000 compounds, 0.38% hits; inhibition, % at 5.9 µM;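 active means inhibition above the screen-wide mean plus 3 SD, limit set per campaign, cut at about 26% in these data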
PME-1 primary: blocks human protein phosphatase methylesterase 1; Q9Y570; recombinant PME-1, FP-Rh probe fluorescence polarization; inhibition, % at 5.9 µM; 320,000 compounds, 0.53% hits;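 active means inhibition above the campaign mean of all compounds plus 3 SD, cut at about 26% in these data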;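 further: competitive labeling of PME-1 active site by serine hydrolase directed probe; inhibitors block probe labeling so polarization falls and inhibition rises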
LYPLA1 inh: counter-screen for PME1 inhibitors: inhibitors of human LYPLA1. recombinant LYPLA1, FP-Rh probe fluorescence polarization. inhibition, % at 5.9 µM. 320,000 compounds, 0.16% hits;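 active means inhibition above the mean of all tested compounds plus 3 SD, set per campaign, cut at about 14% in these data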;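 further: inhibitors block serine hydrolase probe labeling of LYPLA1 so polarization falls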
GSTO1 inh: counter-screen for RBBP9 inhibitors: inhibitors of human GSTO1 | recombinant GSTO1, activity-based probe fluorescence polarization | P78417 | inhibition, % at 5.96 µM | 300,000 compounds, 1.1% hits | AID 1974;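 active means inhibition above the campaign mean inhibition plus 3 SD, cut at about 35% in these data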
PAD4 inh: blocks human protein arginine deiminase 4; inhibition, % at 6.36 µM; recombinant PAD4, RCA probe fluorescence polarization; Q9UM07; AID 485272; 330,000 compounds, 0.41% hits;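 active means percent inhibition above a cutoff equal to the mean of all tested compounds plus 3 SD, cut at about 15% in these data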
Target sequence (Q9UM07 whole entry, looked up): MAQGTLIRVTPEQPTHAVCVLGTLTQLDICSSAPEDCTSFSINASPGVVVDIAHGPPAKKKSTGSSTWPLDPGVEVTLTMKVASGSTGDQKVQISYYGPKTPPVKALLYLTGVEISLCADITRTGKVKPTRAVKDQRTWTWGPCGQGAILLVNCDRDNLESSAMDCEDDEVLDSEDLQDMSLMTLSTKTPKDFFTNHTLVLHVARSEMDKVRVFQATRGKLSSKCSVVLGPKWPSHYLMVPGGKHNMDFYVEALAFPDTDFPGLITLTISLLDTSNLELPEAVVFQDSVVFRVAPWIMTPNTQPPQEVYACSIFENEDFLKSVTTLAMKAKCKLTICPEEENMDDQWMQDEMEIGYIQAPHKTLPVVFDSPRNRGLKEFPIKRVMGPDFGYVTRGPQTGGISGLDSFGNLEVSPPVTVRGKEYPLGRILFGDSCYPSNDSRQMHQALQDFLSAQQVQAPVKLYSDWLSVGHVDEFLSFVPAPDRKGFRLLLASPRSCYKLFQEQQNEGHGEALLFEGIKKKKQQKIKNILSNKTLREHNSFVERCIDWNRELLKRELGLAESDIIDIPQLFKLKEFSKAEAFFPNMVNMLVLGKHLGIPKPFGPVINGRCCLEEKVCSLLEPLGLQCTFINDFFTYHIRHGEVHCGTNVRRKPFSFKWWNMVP
Fam108B inh: Fam108B inhibition, counter-screen for RBBP9 inhibitors; recombinant Fam108B, FP-Rh probe fluorescence polarization; inhibition, % at 9.51 µM; 300,000 compounds, 0.33% hits;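 active means inhibition above the screen mean inhibition plus 3 SD, computed separately per campaign, cut at about 18% in these data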;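 further: inhibitors lower polarization as less probe binds the enzyme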
LYPLA2 confirm: LYPLA2 (human) inhibition, confirmation counter-screen; AID 2232; recombinant LYPLA2, FP-Rh probe fluorescence polarization; inhibition, % at 5.9 µM; 1,100 compounds, 72% hits; shares compounds with LYPLA2 counter;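 active means mean inhibition across replicates above the hit cutoff set in the primary screen, cut at about 26% in these data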;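 further: blocked labeling of the enzyme by serine hydrolase FP-Rh probe lowers polarization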
LYPLA2 ABPP: blocks human acyl-protein thioesterase 2 in gel ABPP | rhLYPLA2 in mouse brain proteome, gel ABPP FP-Rh | 150 compounds, 30% hits | inhibition, % at 20 µM | shares compounds with LYPLA2 counter;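 active means inhibition of LYPLA2 enzyme probe labeling above about 50%, limit read from the data; inactive means inhibition below that limit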;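 further: loss of FP-Rh probe labeling of the LYPLA2 gel band measured as band density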
Each line names hits and unclear results; the compound was inactive in the other large screens (follow-up assays come after a bar, where shown).

O=C(CSc1nnc(-c2ccco2)n1Cc1ccccc1)c1ccccc1	none
COC(=O)c1ccc(NC(=O)C(=O)N2CCN(C(=S)Nc3ccc(OC)cc3)CC2)cc1	LYPLA2 counter 42 | LYPLA2 confirm 58
CCCOc1ccc(-c2c(=O)n(O)c3ccccc3[n+]2[O-])cc1	LYPLA2 counter 50 | LYPLA2 confirm inactive
Cc1cccc(C(=O)N/N=C/c2ccc[nH]2)c1	none
CCOc1ccc(-n2c(=S)sc3c(=O)n(-c4ccccc4)c(SC)nc32)cc1	LYPLA2 counter 56 | LYPLA2 confirm inactive
COc1ccc(/C=C2\SC(=O)N(CC(=O)Nc3cccc(C)c3)C2=O)cc1O	LYPLA2 counter 41 | LYPLA2 confirm 38
O=C(Cc1ncc(C(F)(F)F)cc1Cl)NCc1ccco1	none
COc1ccc(NC(=O)CN2CCN(c3nc(-c4cccc(OC)c4)cs3)CC2)cc1	LYPLA2 counter 33 | LYPLA2 confirm inactive
Cc1c(C(C)(C)C)s/c(=N/S(=O)(=O)c2ccccc2)n1C	none
COC(=O)c1ccc(NC(=O)C(=O)N2CCN(C(=S)Nc3ccc(C)cc3)CC2)cc1	LYPLA2 counter 48 | LYPLA2 confirm 54
CC[n+]1c(/C=C/N(C)c2ccccc2)oc2ccc(Cl)cc21	none
CN1C(=O)c2cccc3c(Cl)ccc(c23)C1=O	none
O=C(c1ccc(CN2CCc3ccccc3C2)cc1)N1CCN(c2ccc(F)cc2)CC1	none
COc1cc(/C=C2\SC(=O)N(CC(=O)Nc3cccc(C)c3)C2=O)ccc1OC(C)C(=O)O (centres undefined)	LYPLA2 counter 74 | LYPLA2 confirm 74 | LYPLA2 ABPP 80
N#Cc1ccc(-c2ccc(OCC(=O)NCCc3ccccc3)cc2)cc1	LYPLA2 counter 35 | LYPLA2 confirm inactive
COc1cc(S(=O)(=O)Nc2ccc3c(c2)C(=O)N(C)C3=O)ccc1NC(C)=O	none (no result: LYPLA2 counter, PME-1 primary, LYPLA1 inh, GSTO1 inh, Fam108B inh)
O=C(O)c1ccc(NC(=O)c2ccccc2NC(=O)c2cccc(Br)c2)cc1	none
CCCNC(=S)N1CCC(C(=O)c2ccc(F)cc2)CC1	none
COc1cccc(C2C3(C#N)C(N)=NC(OC)(OC)C23C#N)c1 (centres undefined)	none
COc1ccc(-n2c(C)cc(C(=O)Cn3c(NCCO)nc4ccccc43)c2C)cc1	LYPLA2 counter 56 | LYPLA2 confirm 62 | LYPLA2 ABPP inactive
CC(=O)c1c(N=CN(C)C)nc(C)nc1-c1ccccc1	none
CCOC(=O)N1CCN(CC(=O)Nc2sccc2C#N)CC1	LYPLA2 counter 45 | LYPLA2 confirm 39
Cc1cc2cc(CNC(=O)c3ccc(S(=O)(=O)N4CCCC4)cc3)ccc2n1C	none
Cc1nc2sc(C(c3ccc(Cl)cc3)N3CCN(c4ccccc4F)CC3)c(O)n2n1 (centres undefined)	LYPLA2 counter 29 | LYPLA2 confirm 30
Cc1ccc(NC(=S)N(Cc2cccc(Br)c2)CC2CCC(C(=O)O)CC2)cc1Cl (centres undefined)	none
Cc1cc(CCCCCCCCc2cc(C)cc(=O)o2)oc(=O)c1	LYPLA2 counter 37 | LYPLA2 confirm 45
CCCC[n+]1ccn(-c2nc3ccccc3nc2[N-]S(=O)(=O)c2ccccc2)c1	none
Cc1cc(OC(=O)N2CCOCC2)cc(C)c1Cl	none
O=C(CCNC(=O)c1ccc(Cl)cc1)Nc1ccccc1N1CCCCC1	none
O=[N+]([O-])c1ccc(C(O)CN2CCN(C/C=C/c3ccccc3)CC2)cc1 (centres undefined)	LYPLA2 counter 62 | LYPLA2 confirm 54 | LYPLA2 ABPP inactive
O=C(NNc1ccccc1[N+](=O)[O-])Nc1cccc(Cl)c1	LYPLA2 counter 40 | LYPLA2 confirm 46
Cc1onc(-c2c(F)cccc2Cl)c1C(=O)OCc1nnc(-c2ccccc2)o1	none (no result: GSTO1 inh, Fam108B inh)
O=C(CN1CCN(C/C=C/c2ccccc2)CC1)Nc1cc([N+](=O)[O-])ccc1Cl	LYPLA2 counter 31, LYPLA1 inh 22 | LYPLA2 confirm 29
